Laboratory results as given in ChEMBL document CHEMBL3988442, “University of Dundee, Small-Polar-MMV Screening Library” (2021).
For some assays here: Potency and affinity values are given separately.

Legend:
Set-up in all cases: scale not given: direction of the effect not stated beside the values
[1] = target: Protein translocase subunit SecA (Escherichia coli (strain K12)) (UniProt P10408); test: Assay to Identify E. coli SecA ATPase Inhibitors; type: functional; conditions: 30 µM
[2] = target: T1, Ubiquitin-activating enzyme e1, putative (Leishmania donovani (strain BPK282A1)) (UniProt E9BSI1); test: Leishmania donovani Ubiquitin Activating Enzyme (LdE1); type: functional; conditions: 30 µM
T1 sequence (whole entry): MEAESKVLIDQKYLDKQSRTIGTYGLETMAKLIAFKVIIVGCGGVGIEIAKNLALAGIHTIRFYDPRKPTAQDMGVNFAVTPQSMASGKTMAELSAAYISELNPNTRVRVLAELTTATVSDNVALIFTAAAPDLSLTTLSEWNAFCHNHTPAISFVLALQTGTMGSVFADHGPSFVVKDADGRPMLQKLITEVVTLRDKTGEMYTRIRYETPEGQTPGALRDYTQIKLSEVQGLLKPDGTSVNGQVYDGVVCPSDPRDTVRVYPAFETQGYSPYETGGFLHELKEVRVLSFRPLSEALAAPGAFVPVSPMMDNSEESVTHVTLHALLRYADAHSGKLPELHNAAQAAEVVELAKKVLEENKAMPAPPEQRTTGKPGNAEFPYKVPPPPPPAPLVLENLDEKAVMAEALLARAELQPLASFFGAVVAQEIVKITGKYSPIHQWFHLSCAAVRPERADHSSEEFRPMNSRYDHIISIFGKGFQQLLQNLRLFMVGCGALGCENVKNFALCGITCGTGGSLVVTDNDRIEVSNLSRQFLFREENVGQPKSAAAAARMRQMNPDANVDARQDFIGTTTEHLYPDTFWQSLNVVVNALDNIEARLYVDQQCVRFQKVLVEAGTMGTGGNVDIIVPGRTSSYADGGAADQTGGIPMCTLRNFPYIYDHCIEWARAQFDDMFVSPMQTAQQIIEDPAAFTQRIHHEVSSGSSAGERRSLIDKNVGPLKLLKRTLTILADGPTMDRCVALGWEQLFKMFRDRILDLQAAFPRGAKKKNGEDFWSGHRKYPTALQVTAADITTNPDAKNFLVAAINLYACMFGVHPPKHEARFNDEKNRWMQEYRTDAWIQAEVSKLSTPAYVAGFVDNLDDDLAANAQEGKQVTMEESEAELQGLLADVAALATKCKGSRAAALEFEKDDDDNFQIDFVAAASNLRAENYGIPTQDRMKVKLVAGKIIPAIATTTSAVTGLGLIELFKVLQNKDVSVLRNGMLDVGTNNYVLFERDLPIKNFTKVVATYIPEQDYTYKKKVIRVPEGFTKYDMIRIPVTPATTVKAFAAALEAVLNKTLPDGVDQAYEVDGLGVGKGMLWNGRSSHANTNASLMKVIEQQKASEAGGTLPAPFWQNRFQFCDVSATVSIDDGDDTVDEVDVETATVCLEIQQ

[3] = target: Sialic acid-binding Ig-like lectin 9 (Homo sapiens) (UniProt Q9Y336); test: Hs-Siglec9 ALPHAscreen SOP 20170721; conditions: 10 µM
Sialic acid-binding Ig-like lectin 9 (Homo sapiens), sequence (Q9Y336 whole entry): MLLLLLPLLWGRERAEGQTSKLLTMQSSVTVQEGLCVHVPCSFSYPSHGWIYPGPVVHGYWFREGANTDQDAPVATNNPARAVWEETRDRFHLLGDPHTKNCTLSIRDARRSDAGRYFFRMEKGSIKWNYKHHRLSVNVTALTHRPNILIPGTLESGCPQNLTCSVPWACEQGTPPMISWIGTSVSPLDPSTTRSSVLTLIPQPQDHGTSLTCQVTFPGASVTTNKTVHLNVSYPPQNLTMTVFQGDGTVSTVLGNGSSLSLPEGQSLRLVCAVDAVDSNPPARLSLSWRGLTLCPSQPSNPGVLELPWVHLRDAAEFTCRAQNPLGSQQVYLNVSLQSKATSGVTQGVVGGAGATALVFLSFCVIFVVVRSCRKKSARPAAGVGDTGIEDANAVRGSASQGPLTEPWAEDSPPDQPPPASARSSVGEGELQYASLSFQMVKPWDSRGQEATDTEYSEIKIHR

[4] = tested on: Trypanosoma cruzi; test: Trypanosoma cruzi phosphomannomutase and mannose-1-phosphate guanylyltransferase assay; type: functional; conditions: 10 µM
[5] = target: T2, Arginase-2, mitochondrial (Homo sapiens) (UniProt P78540); test: in vitro enzyme assay to detect the production of urea directly proportional to the activity of Arginase II; type: functional; conditions: 33.3 µM; note: in the data most compounds retested in dose-response had high values
T2 sequence (whole entry): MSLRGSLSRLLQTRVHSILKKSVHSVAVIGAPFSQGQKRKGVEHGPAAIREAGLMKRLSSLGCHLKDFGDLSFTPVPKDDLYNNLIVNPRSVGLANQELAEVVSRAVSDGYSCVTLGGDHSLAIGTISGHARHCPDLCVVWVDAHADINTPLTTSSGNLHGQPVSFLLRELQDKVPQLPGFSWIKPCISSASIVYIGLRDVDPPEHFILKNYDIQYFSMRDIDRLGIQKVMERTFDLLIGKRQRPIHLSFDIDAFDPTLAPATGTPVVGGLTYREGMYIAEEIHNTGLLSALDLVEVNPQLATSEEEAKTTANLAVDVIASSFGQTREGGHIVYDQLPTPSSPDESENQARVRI

[6] = target: T3, Proteasome subunit beta (Trypanosoma cruzi) (UniProt O96673); test: Trypanosoma cruzi proteasome chymotrypsin-like activity (TcProtChymo) assay.; note: in the data most compounds retested in dose-response had high values; type: functional; conditions: 9.37 µM
T3 sequence (whole entry): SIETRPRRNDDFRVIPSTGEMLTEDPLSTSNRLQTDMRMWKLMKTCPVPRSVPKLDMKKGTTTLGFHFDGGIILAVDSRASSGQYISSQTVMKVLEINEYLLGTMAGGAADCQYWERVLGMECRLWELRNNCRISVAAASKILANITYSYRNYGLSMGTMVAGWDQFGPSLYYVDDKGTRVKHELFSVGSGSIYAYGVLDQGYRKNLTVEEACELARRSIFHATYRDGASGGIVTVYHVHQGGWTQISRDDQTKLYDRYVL

[7] = species: Homo sapiens; test: To identify inhibition of the IFN signalling (Jak-Stat) pathway via expression of an eGFP reporter gene under the control of an IFN-stimulated response element (ISRE) containing MxA promoter.; type: functional; conditions: 30 µM
[8] = target: T4, Tyrosyl-tRNA synthetase, putative (Trypanosoma cruzi (strain CL Brener)) (UniProt Q4DSP6); test: Trypanosoma cruzi tyrosyl tRNA synthetase (TcYRS) _High Tyrosine SOP; type: functional; conditions: 30 µM; note: in the data most compounds retested in dose-response had high values
T4 sequence (whole entry): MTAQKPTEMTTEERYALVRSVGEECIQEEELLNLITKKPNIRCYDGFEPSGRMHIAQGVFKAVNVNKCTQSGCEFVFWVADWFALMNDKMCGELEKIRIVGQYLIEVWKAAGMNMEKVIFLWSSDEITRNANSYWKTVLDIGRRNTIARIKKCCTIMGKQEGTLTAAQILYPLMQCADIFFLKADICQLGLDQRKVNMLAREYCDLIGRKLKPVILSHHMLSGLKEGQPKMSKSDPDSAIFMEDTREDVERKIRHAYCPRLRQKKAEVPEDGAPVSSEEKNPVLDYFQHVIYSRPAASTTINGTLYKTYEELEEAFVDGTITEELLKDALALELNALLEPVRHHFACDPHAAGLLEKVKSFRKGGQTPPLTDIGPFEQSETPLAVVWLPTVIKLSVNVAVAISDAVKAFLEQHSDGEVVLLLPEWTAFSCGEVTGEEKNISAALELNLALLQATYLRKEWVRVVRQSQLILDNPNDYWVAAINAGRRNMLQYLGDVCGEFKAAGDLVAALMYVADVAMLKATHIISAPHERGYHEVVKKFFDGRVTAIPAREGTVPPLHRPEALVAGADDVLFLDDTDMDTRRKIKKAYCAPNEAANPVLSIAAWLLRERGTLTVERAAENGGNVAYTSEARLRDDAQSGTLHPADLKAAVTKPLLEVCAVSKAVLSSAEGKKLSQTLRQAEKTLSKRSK

[9] = target: T4, Tyrosyl-tRNA synthetase, putative (Trypanosoma cruzi (strain CL Brener)); test: Trypanosoma cruzi tyrosyl tRNA synthetase (TcYRS) SOP; type: functional; conditions: 30 µM
[10] = target: Chromo domain-containing protein 1 (Saccharomyces cerevisiae (strain ATCC 204508 / S288c) (Baker's yeast)) (UniProt P32657); test: ScCHD-1 Enzyme Inhibition Assay; type: functional; conditions: 30 µM; note: in the data most compounds retested in dose-response had high values
Chromo domain-containing protein 1 (Saccharomyces cerevisiae (strain ATCC 204508 / S288c) (Baker's yeast)), sequence (P32657 whole entry, the tested form may be a part): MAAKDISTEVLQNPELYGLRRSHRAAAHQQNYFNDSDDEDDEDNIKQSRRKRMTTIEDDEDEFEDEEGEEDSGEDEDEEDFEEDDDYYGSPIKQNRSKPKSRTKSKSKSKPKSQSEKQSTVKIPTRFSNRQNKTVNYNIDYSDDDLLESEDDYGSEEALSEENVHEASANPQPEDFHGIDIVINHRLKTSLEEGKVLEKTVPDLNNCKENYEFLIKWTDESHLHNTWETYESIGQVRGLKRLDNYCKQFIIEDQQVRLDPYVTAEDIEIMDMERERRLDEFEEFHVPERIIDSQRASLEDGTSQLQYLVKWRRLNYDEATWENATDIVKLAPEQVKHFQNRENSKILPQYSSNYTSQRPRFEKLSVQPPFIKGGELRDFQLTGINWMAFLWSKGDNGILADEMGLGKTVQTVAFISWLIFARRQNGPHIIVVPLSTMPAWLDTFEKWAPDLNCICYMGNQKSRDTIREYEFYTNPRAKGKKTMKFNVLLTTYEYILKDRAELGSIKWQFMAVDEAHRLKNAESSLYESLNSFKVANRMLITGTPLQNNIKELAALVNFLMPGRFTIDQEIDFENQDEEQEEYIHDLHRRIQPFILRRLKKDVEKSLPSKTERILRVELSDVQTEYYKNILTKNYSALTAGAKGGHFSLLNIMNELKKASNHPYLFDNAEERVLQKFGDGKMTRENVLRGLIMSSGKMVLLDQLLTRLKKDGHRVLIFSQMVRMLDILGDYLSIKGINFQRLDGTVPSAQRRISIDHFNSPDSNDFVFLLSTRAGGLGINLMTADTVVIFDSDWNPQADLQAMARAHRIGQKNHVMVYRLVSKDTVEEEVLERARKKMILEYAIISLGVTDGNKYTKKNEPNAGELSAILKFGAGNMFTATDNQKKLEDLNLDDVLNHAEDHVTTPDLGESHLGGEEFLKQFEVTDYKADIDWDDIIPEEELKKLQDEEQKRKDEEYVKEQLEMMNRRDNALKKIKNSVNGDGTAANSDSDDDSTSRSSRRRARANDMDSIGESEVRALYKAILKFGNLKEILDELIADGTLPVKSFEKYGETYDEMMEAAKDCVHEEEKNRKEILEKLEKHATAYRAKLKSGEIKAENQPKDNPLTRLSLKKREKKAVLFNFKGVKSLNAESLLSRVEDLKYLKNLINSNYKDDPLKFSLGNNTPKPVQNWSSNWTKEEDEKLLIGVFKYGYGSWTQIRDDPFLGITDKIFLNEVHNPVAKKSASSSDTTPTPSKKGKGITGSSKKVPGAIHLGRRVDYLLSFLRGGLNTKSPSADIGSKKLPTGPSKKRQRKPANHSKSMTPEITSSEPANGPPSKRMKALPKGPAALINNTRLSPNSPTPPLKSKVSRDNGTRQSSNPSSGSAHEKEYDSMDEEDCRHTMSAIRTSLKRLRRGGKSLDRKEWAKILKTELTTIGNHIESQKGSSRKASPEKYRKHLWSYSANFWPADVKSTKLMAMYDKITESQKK

Protein translocase subunit SecA (Escherichia coli (strain K12)), sequence (P10408 whole entry): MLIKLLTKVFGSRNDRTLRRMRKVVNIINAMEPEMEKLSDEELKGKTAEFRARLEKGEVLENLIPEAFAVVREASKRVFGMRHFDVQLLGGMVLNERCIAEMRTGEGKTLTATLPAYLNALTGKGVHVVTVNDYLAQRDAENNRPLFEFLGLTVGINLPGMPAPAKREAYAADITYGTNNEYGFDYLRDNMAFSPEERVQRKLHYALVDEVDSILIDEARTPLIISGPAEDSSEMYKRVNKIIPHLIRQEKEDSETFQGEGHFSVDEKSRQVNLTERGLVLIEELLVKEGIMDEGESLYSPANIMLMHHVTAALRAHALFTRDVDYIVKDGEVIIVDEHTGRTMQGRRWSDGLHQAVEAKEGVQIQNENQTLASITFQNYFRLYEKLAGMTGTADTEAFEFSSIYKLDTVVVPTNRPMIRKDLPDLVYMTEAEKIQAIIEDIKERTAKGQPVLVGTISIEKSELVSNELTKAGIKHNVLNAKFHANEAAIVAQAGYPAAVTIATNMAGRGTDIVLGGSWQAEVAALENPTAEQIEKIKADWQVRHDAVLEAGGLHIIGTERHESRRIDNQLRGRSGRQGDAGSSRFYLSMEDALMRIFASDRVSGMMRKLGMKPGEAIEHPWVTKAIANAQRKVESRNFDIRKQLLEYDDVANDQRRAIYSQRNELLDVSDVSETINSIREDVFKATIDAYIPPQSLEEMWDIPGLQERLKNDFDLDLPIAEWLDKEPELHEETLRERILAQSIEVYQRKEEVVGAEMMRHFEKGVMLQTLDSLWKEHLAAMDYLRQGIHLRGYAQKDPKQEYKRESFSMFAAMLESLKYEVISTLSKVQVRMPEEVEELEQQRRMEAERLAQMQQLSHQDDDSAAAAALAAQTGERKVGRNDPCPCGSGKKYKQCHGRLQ

| SMILES | Percent Effect [1] | Percent Effect [2] | Percent Effect [3] | Percent Effect [4] | Percent Effect [5] | Percent Effect [6] | Percent Effect [7] | Percent Effect [8] | Percent Effect [9] | Percent Effect [10] |
| --- | --- | --- | --- | --- | --- | --- | --- | --- | --- | --- |
| CCc1noc(C(C)N2CCN(Cc3nnc(C4CC4)o3)CC2)n1 (stereo not given) | -3.4% | 2.67% | -2.35% | 0.402% | -1.77% | -3.31% | -5.04% | 0.526% | 0% | -5.5% |
| O=C(Nc1ccccc1)N1CCn2nnc(COc3cccnc3)c2C1 | -6.28% | 6.49% | -0.598% | -0.487% | 4.86% | 5.56% | -5.86% | 8.95% | 15.4% | 5.54% |
| Cc1oncc1C(=O)NCc1cc(=O)n2c(n1)CN(C)CCC2 | -1.85% | 6.49% | -2.27% | -8.28% | 4.86% | 24.6% | 12.2% | 2.63% | 12.8% | -1.21% |
| O=C(NCCC1=CCCCC1)C1CCN(c2ccc3nncn3n2)CC1 | -2.89% | 10.8% | -2.17% | -0.485% | -2.45% | 11.1% | 28.5% | 4.79% | 14.6% | 2.87% |
| COc1ccc(C(=O)N2C[C@@H](CN3CCOCC3)[C@@H](CO)C2)c(C)c1 | -3.12% | 0% | 14.3% | 7.47% | 6.64% | 1.71% | -27.6% | 1.6% | 9.76% | -1.95% |
| CN1CCN(CC2CC2)C(=O)c2cnc(N3CC[C@@H](O)C3)nc21 | -3.96% | 0% | -4.48% | -3.21% | -4.43% | 3.99% | -1.63% | -2.63% | -7.69% | -9.27% |
| Cc1ccc([C@@H]2CN(C(=O)c3ccc[nH]3)C[C@H]2NC(=O)C2CC2)cc1 | -2.9% | 5.41% | 1.4% | -4.56% | -3.85% | 17.3% | 30.6% | 2.66% | 7.32% | -6.72% |
| CN(C)C[C@H]1OC[C@@H]2CCN(S(=O)(=O)c3ccccc3)C[C@@H]21 | -7.48% | 3.9% | 9.94% | -4.58% | -5.26% | 7.33% | 5.69% | -2.63% | -5.13% | -2.54% |
| O=C(C1CCOC1)N1CC[C@@H](O)[C@@H]1Cc1ccccc1 (stereo not given in full) | -4.39% | -14.3% | -3.29% | -10.1% | 3.2% | 6.09% | -3.1% | -28% | -60% | -3.36% |
| O=C(c1ccco1)N1C[C@H]2CCCN(Cc3cccs3)[C@H]2C1 | -3.68% | 14.3% | -9.29% | -4.58% | -2.02% | 15.1% | 28.2% | 3.68% | 7.69% | -4.26% |
| CCOc1ccc(CN2CCN(C(=O)c3ccc(C)n3C)CC2)cc1 | -2.75% | 5.33% | 3.18% | 1.41% | -4.43% | 12.1% | 8.63% | 6.84% | 15.4% | -10.5% |
| Cc1ncccc1O[C@H]1CCN(C(=O)Cc2cccs2)CC[C@@H]1O | -5.37% | 17.3% | 6.84% | 1.18% | -0.443% | 10.8% | 7.57% | 6.35% | 15% | -22.2% |
| CCc1nc(C2CCCN2C(=O)c2nccnc2N)no1 (stereo not given) | -2.75% | -5.13% | -2.27% | 8.92% | 0.82% | -4.69% | -2.29% | -2.39% | 6.02% | -1.91% |
| COc1ccc(C2CC(=O)Nc3c2nc2n3CCCC2)cc1OC (stereo not given) | -2.41% | 8.11% | 3.86% | -4.56% | 0.35% | 15.9% | 30.7% | 1.6% | 14.6% | -4.25% |
| CN(C)C(=O)CN1C(=O)CCC12CCN(Cc1ccc(F)cc1)CC2 | -1.87% | 22.1% | -5.35% | 0.188% | 3.2% | 18.1% | 14% | 9.66% | 15% | -11.4% |
| Cc1nn(C)c(N(C)C)c1CNCc1ccc(OCC(N)=O)cc1 | -3.65% | 8% | 0.758% | -2.61% | -1.33% | 13.2% | -6% | 5.79% | 7.69% | -13.9% |
| Cc1cccc(CN2CCC3(CCN(Cc4ccccn4)C3)C2=O)c1 (stereo not given) | -10.9% | 6.49% | 0.239% | -2.81% | 3.65% | 6.95% | 19% | -0.966% | 0% | -12.5% |
| CCO[C@@H]1CO[C@@]2(CCCN(S(=O)(=O)c3cccnc3)C2)C1 | -2.66% | 11.7% | -9.59% | -4.97% | 3.64% | 18.3% | 6.27% | 5.79% | 5.13% | 2.99% |
| COc1cc(C(=O)N2CCCS2(=O)=O)ccc1C | -4.9% | -2.67% | -1.38% | 4.82% | -3.99% | 14.7% | 1.35% | 4.74% | 10.3% | -8.07% |
| COc1ccc(C2CC(=O)Nc3c2cnn3C2CCCC2)cc1 (stereo not given) | -8.84% | -2.7% | -0.717% | 2.62% | 2.45% | 5.31% | 8.51% | 6.92% | 4.88% | -1.74% |
| O=C(NCc1ccccc1)[C@H]1C[C@@H]2CN(S(=O)(=O)C3CC3)C[C@H]1O2 | -3.6% | 1.3% | -4.1% | -3.99% | -1.22% | 14.4% | 14.4% | 3.68% | 7.69% | 1.77% |
| Cc1ccc(OCC(=O)NS(=O)(=O)c2c(C)noc2C)cc1C | -7.75% | -5.13% | -10.8% | -1.41% | 0.41% | 0.0853% | 17.7% | -5.26% | -6.02% | -0.0938% |
| CCC1CN(C(=O)NCCOc2ccc3c(c2)OCO3)CCO1 (stereo not given) | 1.77% | 18.2% | -3.28% | -3.36% | 5.53% | 15.4% | 1.58% | 4.9% | 16.5% | -6.67% |
